Assay outcomes as filed in PubChem BioAssay.
Shown are actives, neighbours in structure and some others; about 7.3% of the full set was active somewhere.
NPC1 prom act = activators of NPC1 promoter. Huh7 NPC1 promoter luciferase reporter, 24 h. Potency, µM (titrated, usually from 9.22 µM), actives largely listed as activators. 2.4% of 320,000 active. AID 485313; also: nearly all actives have a fitted effect of over 60% in size
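In 1536-well qHTS, Huh7 cells harboring an NPC1 promoter–luciferase construct received compound for 24 h; activation was quantified by luminescence following luciferase reagent addition.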
Rab9 promoter act = activators of Rab9 promoter; Huh7 Rab9 promoter-luciferase reporter, luminescence, 24 h; Potency, µM (doses to about 9.22 µM), usual class: activators; 2.8% of 320,000 active; also: nearly all actives have a fitted effect of over 60% in size
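Quantitative HTS format; Huh7 Rab9-luciferase reporter cells (1500/well) receive compound 2 h post-plating, incubate 24 h at 37 °C, then get luciferase reagent for 10 min before luminescence reading.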
KinaseGlo FLuc = Kinase-Glo luciferase inhibition (counter-screen). Q27757. Kinase-Glo luciferase, ATP luminescence, 8 min. Potency, µM (titrated, usually from 38.3 µM), actives largely listed as inhibitors. 0.28% of 200,000 active; also: nearly all actives have a fitted effect of over 60% in size
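Recombinant Kinase-Glo luciferase, 10 uM ATP (linear range), luciferin; imidazole pH 7.2 / KCl / MgCl2 / Tween / BSA buffer; 8 min RT; luminescence.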
SMN2 splice enh = SMN2 splice variant enhancement; HEK293 SMN2-luciferase splicing reporter, luminescence, 30-36 h; Potency, µM (titrated, usually from 46.1 µM), actives largely listed as activators; 2.8% of 210,000 active; also: nearly all actives have a fitted effect of over 55% in size
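HEK293 cells carry an SMN2 […]–luciferase reporter in which exon 7 inclusion puts luciferase in frame. Cells were plated 10-12 h before compound addition, then incubated 30-36 h at 37C. ONE-Glo luminescence was read; sodium butyrate at 4.5 mM final served as control.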
ELG1 genotoxic = inducers of genotoxicity in HEK293T ELG1-luciferase cells | HEK293T ELG1-luciferase reporter, luminescence, 16 h | Potency, µM (titrated, usually from 46 µM), most hits filed as activators | 1.3% of 330,000 active; also: nearly all actives have a fitted effect of over 60% in size
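HEK293T cells expressing luciferase-tagged ELG1 were exposed to compound or DMSO vehicle for 16 hr at 37 °C and 5% CO2. Luciferase activity was then measured with ONE-Glo after 30 min at room temperature.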
FLuc modulator = inhibits or activates purified firefly luciferase, miR-21 counter-screen; P08659; purified FLuc, Km substrates, luminescence inhibition; Potency, µM (highest dose often 57.5 µM), hits mostly inhibitors; 6.9% of 360,000 active; also: nearly all actives have a fitted effect of over 55% in size
Target sequence (P08659 whole entry, looked up): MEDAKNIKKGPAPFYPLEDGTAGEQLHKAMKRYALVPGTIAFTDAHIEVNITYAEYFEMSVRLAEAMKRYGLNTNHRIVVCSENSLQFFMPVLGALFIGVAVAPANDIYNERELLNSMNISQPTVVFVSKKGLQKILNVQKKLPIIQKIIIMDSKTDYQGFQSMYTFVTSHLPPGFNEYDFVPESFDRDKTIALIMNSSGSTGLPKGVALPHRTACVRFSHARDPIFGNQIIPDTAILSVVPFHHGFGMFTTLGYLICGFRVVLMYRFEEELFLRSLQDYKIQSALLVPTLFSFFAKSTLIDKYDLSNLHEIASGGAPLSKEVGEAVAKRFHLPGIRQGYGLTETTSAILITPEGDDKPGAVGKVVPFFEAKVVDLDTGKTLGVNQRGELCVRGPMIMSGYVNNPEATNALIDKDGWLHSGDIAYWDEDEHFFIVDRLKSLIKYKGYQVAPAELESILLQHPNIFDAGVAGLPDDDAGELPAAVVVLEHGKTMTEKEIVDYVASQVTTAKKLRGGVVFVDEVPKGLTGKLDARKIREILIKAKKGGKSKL
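Purified P. pyralis luciferase (10nM final) with 10uM D-luciferin and 10uM ATP (Km levels) in 50mM Tris acetate pH 7.5, 10mM Mg acetate, 0.01% Tween-20, 0.05% BSA; qHTS 6-point titration, ~60 µM downward; luminescence read.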
Hits are given with their value; . = inactive; ? = inconclusive; / = no result shown. Calls follow the shape of the dose curve; as a rule, active = well fitted curve in the direction sought with a large enough effect; inconclusive = small, poorly fitted or top-dose-only effect, or another doubt; inactive = no such curve, though single readings can be large; an effect the other way counts as inactive or inconclusive.

SMILES	NPC1 prom act	Rab9 promoter act	KinaseGlo FLuc	SMN2 splice enh	ELG1 genotoxic	FLuc modulator
CCCc1cc(C(=O)NC2CCCCC2)no1	4µM	?	.	14µM	16µM	?
COc1ccc(NC(=O)Nc2ccccc2F)cc1Cl	1.8µM	1.4µM	.	10µM	5.2µM	?
O=C(Cc1cccs1)NCc1ccc(Cl)cc1Cl	3.16µM	2.82µM	/	/	?	15.1µM
O=C(c1cc(COc2ccc(F)cc2F)on1)N1CCSCC1	?	2.5µM	.	/	21µM	15µM
COC(=O)CSc1nc2ccc(NC(C)=O)cc2s1	.	.	.	.	.	?
COc1ccc(OC)c(S(=O)(=O)Nc2cccc(F)c2)c1	.	.	.	?	.	.
Cc1cc(NS(=O)(=O)c2ccc(NC(=O)COc3ccc(Cl)cc3Cl)cc2)no1	.	.	/	/	.	?
Cc1ccc(C(=O)Oc2oc(-c3ccco3)nc2C=Nc2ccccc2)cc1	.	?	.	.	.	15.1µM
O=C(Cn1c(=O)n(-c2ccc(Cl)cc2)c(=O)c2oc3ccccc3c21)Nc1ccccc1	/	/	/	/	/	.
COc1ccc(-c2csc(NC(=O)C3=NN(c4ccccc4)C(=O)CC3)n2)cc1	.	.	.	.	.	7.6µM
Cc1c(C(=O)Nc2nc3ccccc3[nH]2)oc2c(Cl)cccc12	.	.	.	?	?	.
O=C1c2ccccc2CCc2ccc(Br)cc21	.	.	/	/	.	?
CC(=O)c1cccc(NC(=O)c2noc3c2CCc2ccccc2-3)c1	4µM	2.5µM	.	3.5µM	?	2.4µM
COc1ccc(/C=C2\SC(=S)N(NC(=O)c3ccncc3)C2=O)cc1OC	.	.	.	.	.	?
CC(=O)Cc1nsc(Nc2ccc(F)cc2)n1	.	.	.	.	.	.
Cc1cc(NCc2ccccn2)n2ncc(-c3ccccc3)c2n1	0.5µM	?	/	/	?	4.3µM
Cc1occc1C(=O)Nc1sccc1C(N)=O	.	.	/	/	.	?
Cc1nc(N)sc1-c1csc(Nc2cccc(O)c2)n1	3.5µM	.	/	/	?	11µM
COc1ccc2[nH]c(-c3ccccc3)cc(=O)c2c1	/	/	.	/	/	/
O=c1[nH]c(=O)n([C@H]2C[C@H](O)[C@@H](CO)O2)cc1Br	.	.	.	10µM	.	.
CCc1ccc(CN2C(=O)c3ccccc3C2C(=O)NCCc2ccc(OC)c(OC)c2)cc1 (centres undefined)	/	/	/	/	/	.
CC(C)c1ccc(NC(=O)[C@H]2O[C@@H]3OC(C)(C)O[C@@H]3[C@H]3OC(C)(C)O[C@H]32)cc1	/	/	/	.	/	.
CCc1noc(C)c1C(=O)NCCc1ccc(F)cc1	.	.	/	/	.	.
COC(=O)c1cc(NC(=O)c2cc3sccc3n2Cc2ccc(Cl)cc2)cc(C(=O)OC)c1	/	/	/	.	/	.
O=C(c1cc2cc(Br)ccc2o1)N1CCN(c2ccccc2)CC1	.	.	/	/	?	19µM
SMILES	NPC1 prom act	Rab9 promoter act	KinaseGlo FLuc	SMN2 splice enh	ELG1 genotoxic	FLuc modulator
COc1ccc(-n2cc(CNCCc3nc(C)cc(C)n3)c(-c3ccccc3Cl)n2)cc1	.	.	.	.	.	?
O=C(OCC(=O)N1CCOCC1)c1ccccc1Cc1ccccc1	1.58µM	3.16µM	.	11.2µM	13µM	9.53µM
CC(=O)N1N=C(c2ccc(C)o2)CC1c1ccc(Br)cc1 (centres undefined)	2.5µM	?	.	?	?	?
Cc1ccc(Cl)cc1NC(=O)C(NS(=O)(=O)c1cccc2nsnc12)c1ccccc1 (centres undefined)	/	/	/	.	/	?
CC(=O)c1cccc(OCc2cc(C(=O)N3C[C@H]4CC[C@H]3C4)no2)c1	2.5µM	2µM	/	/	?	9.5µM
Cc1cnc(NC(=O)Nc2ccc(Cl)cc2)s1	.	.	.	.	?	4.8µM
O=C(Nc1ccc(CN2CCOCC2)cc1)c1cccs1	?	3.2µM	.	13µM	?	12µM
O=C(Nc1cccc(-c2ccc3nncn3n2)c1)C(F)(F)F	.	.	/	/	.	.
Clc1cccc(-c2ccc(CNCc3ccccn3)o2)c1	.	.	/	/	.	?
CCC(C)NC(=O)Cn1c(=O)ccc2cc(S(=O)(=O)N3CCCC3)ccc21 (centres undefined)	/	/	/	/	/	.
COc1ccccc1OCCn1c(C(C)Oc2ccccc2)nc2ccccc21 (centres undefined)	/	/	/	.	/	.
CCOC(=O)c1sc2ncn(CC(=O)Nc3ccc(OC)c(Cl)c3)c(=O)c2c1C	/	/	/	.	/	.
O=C(O)c1ccccc1OC(=O)C12CC3CC(CC(C3)C1)C2	.	.	.	.	.	?
CC(=O)c1cccc(NC(=O)COC(=O)c2ccccc2C)c1	?	.	/	/	?	21µM
